# PubChem BioAssay (NCI)
# The panel holds about 79,000 compounds, 15% with a hit somewhere; the sample as a whole holds those more often. Values without a mark were called inactive. Activity calls are given as the source filed them. Cut-off read from the data, not from the text of the source: active = growth inhibition above about 70%; inactive = the rest.
# Tests used:
# [1] = NCI Yeast Anticancer Drug Screen. Data for the mlh1 strain (AID 171);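 note: 0% = growth of vehicle-treated control cultures of the same strain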; settings: S. cerevisiae mlh1 strain growth inhibition, stronger effect = higher value
# In short: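 A yeast strain with a defined genetic lesion serves as the test organism. Cultures receive compound or vehicle, and growth is measured.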
# [2] = NCI Yeast Anticancer Drug Screen. Data for the sgs1 strain (AID 173);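 note: 0% = growth of vehicle-only control cultures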; settings: S. cerevisiae sgs1 mutant, stronger effect = higher value
# In short: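 A genetically defined yeast mutant is incubated with the test compound, and its growth is compared to that of the same strain given vehicle.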
# [3] = NCI Yeast Anticancer Drug Screen. Data for the mlh1 rad18 strain (AID 175); settings: S. cerevisiae mlh1 rad18 strain growth inhibition, stronger effect = higher value
# In short: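 Steps: expose repair-defective yeast to compound; measure growth; express inhibition against vehicle-treated controls.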
# [4] = NCI Yeast Anticancer Drug Screen. Data for the rad18 strain (AID 177); settings: S. cerevisiae rad18 mutant growth inhibition, stronger effect = higher value
# In short: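 Measured value is growth inhibition of a yeast strain bearing a DNA repair alteration, referenced to vehicle-treated cells.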
# [5] = NCI Yeast Anticancer Drug Screen. Data for the rad52 strain (AID 147);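 note: 0% = growth of vehicle-treated control cultures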; settings: S. cerevisiae rad52 mutant growth inhibition, stronger effect = higher value
# In short: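 Here a repair-compromised yeast strain receives each compound; its growth is then quantified and normalised to vehicle-only controls.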
# [6] = NCI Yeast Anticancer Drug Screen. Data for the rad50EPP+ strain (AID 151);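 note: 0% = growth of vehicle-treated control cultures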; settings: S. cerevisiae rad50 mutant strain, stronger effect = higher value
# In short: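 Read-out is yeast growth inhibition relative to vehicle; cells used were the rad50EPP+ strain.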
# [7] = NCI Yeast Anticancer Drug Screen. Data for the mgt1 strain (AID 153); settings: S. cerevisiae mgt1 mutant growth inhibition, stronger effect = higher value
# In short: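 Measured: inhibition of mgt1 yeast growth by compound, normalized to vehicle-treated cultures.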
# [8] = NCI Yeast Anticancer Drug Screen. Data for the rad50 strain (AID 155);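 note: 0% = growth of vehicle-only cultures of the same strain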; settings: S. cerevisiae rad50 strain growth inhibition, stronger effect = higher value
# In short: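 Cells are treated with compound, grown, and their growth is then scored against vehicle-only cultures of the same repair-deficient yeast strain.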
# [9] = NCI Yeast Anticancer Drug Screen. Data for the mec2-1 strain (AID 157); settings: S. cerevisiae mec2-1 strain, stronger effect = higher value
# In short: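 Using mec2-1 yeast: add compound, measure growth, express inhibition versus vehicle-treated cultures.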
# [10] = NCI Yeast Anticancer Drug Screen. Data for the rad14 strain (AID 159);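 note: 0% = growth of vehicle-treated control cultures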; settings: S. cerevisiae rad14 strain growth inhibition, stronger effect = higher value
# In short: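 Readout: yeast growth inhibition, referenced to vehicle-only cultures. Strain bears a defined alteration in DNA damage repair.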
# [11] = NCI Yeast Anticancer Drug Screen. Data for the sgs1 mgt1 strain (AID 161);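 note: 0% = growth of cultures given vehicle only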; settings: S. cerevisiae sgs1 mgt1 strain, stronger effect = higher value
# In short: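 Compounds are added to genetically altered yeast, and growth is compared with cultures given vehicle alone to give percent inhibition.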
# [12] = NCI Yeast Anticancer Drug Screen. Data for the CLN2oe strain (AID 163);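 note: 0% = growth of vehicle-only control cultures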; settings: S. cerevisiae CLN2oe strain, stronger effect = higher value
# In short: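 Whole-cell yeast growth assay. A strain engineered for altered cell-cycle control received compound, and inhibition relative to vehicle-treated cultures was recorded.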
# [13] = NCI Yeast Anticancer Drug Screen. Data for the cln2 rad14 strain (AID 165);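 note: 0% = growth equal to vehicle treated cultures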; settings: S. cerevisiae cln2 rad14 strain, stronger effect = higher value
# In short: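 Yeast strain cln2 rad14, bearing defects in cell cycle control and DNA repair, serves as the test system; values reflect growth inhibition compared with vehicle.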
# [14] = NCI Yeast Anticancer Drug Screen. Data for the bub3 strain (AID 167); settings: S. cerevisiae bub3 mutant strain, stronger effect = higher value
# In short: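 Part of a panel of yeast mutants defective in DNA damage repair or cell cycle regulation. Each strain is grown with compound, and inhibition is calculated relative to solvent-treated cultures.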
# [15] = NCI Yeast Anticancer Drug Screen. Data for the wt2 strain (AID 169);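 note: 0% = growth of vehicle-treated yeast cultures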; settings: S. cerevisiae wt2 strain growth inhibition, stronger effect = higher value
# In short: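 Treated yeast vs. vehicle-treated yeast: growth inhibition determined.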
# [16] = NCI Yeast Anticancer Drug Screen. Data for the wt1 strain (AID 149);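 note: 0% = growth of vehicle-treated wt1 cultures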; settings: S. cerevisiae wt1 strain (SPY 50644) growth inhibition, stronger effect = higher value
# In short: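 The wt1 strain was treated with compounds, and growth was compared with vehicle-treated cultures to give inhibition.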
# [17] = at 5.0 µM (retest, dose inferred, filed as 0.5)
# [18] = at 50.0 µM (retest, dose inferred, filed as 5.0)
structure (smiles),measurement,setting,value
COc1cc(O)c2c(O)c3c(c4c2c1[C@]1(C4)C(C)=CCCC1(C)C)[C@H](O)[C@@]1(O)CC(=O)C(C(N)=O)=C(O)[C@@]1(O)C3=O,growth inhibition,[1]; at 33.0 µM,97% (active)
same,growth inhibition,[1]; at 100.0 µM,95% (active)
same,growth inhibition,[2]; at 1.2 µM,-38%
same,growth inhibition,[2]; at 3.7 µM,88% (active)
same,growth inhibition,[2]; at 11.0 µM,97% (active)
same,growth inhibition,[2]; at 33.0 µM,97% (active)
same,growth inhibition,[2]; at 100.0 µM,93% (active)
same,growth inhibition,[3]; [17],-5%
same,growth inhibition,[3]; [18],97% (active)
same,growth inhibition,[3]; at 50.0 µM,96.8% (active)
same,growth inhibition,[4]; at 1.2 µM,-21%
same,growth inhibition,[4]; at 3.7 µM,85% (active)
same,growth inhibition,[4]; at 11.0 µM,97% (active)
same,growth inhibition,[4]; at 33.0 µM,97% (active)
same,growth inhibition,[4]; at 100.0 µM,95% (active)
Cn1cc(NC(=O)c2cc(NC(=O)CN=C(N)N)cn2C)cc1C(=O)NCCC(=N)N,growth inhibition,[5]; at 1.2 µM,21%
same,growth inhibition,[5]; at 3.7 µM,7%
same,growth inhibition,[5]; at 11.0 µM,56%
same,growth inhibition,[5]; at 33.0 µM,97% (active)
same,growth inhibition,[5]; at 100.0 µM,98% (active)
same,growth inhibition,[6]; at 1.2 µM,19%
same,growth inhibition,[6]; at 3.7 µM,1%
same,growth inhibition,[6]; at 11.0 µM,24%
same,growth inhibition,[6]; at 33.0 µM,73% (active)
same,growth inhibition,[6]; at 100.0 µM,96% (active)
same,growth inhibition,[7]; at 1.2 µM,1%
same,growth inhibition,[7]; at 3.7 µM,6%
same,growth inhibition,[7]; at 11.0 µM,5%
same,growth inhibition,[7]; at 33.0 µM,94% (active)
same,growth inhibition,[7]; at 100.0 µM,99% (active)
same,growth inhibition,[8]; at 1.2 µM,0%
same,growth inhibition,[8]; at 3.7 µM,4%
same,growth inhibition,[8]; [17],-30%
same,growth inhibition,[8]; at 11.0 µM,67%
same,growth inhibition,[8]; at 33.0 µM,97% (active)
same,growth inhibition,[8]; [18],87% (active)
same,growth inhibition,[8]; at 50.0 µM,89.2% (active)
same,growth inhibition,[8]; at 100.0 µM,97% (active)
same,growth inhibition,[9]; at 1.2 µM,20%
same,growth inhibition,[9]; at 3.7 µM,18%
same,growth inhibition,[9]; [17],-11%
same,growth inhibition,[9]; at 11.0 µM,31%
same,growth inhibition,[9]; at 33.0 µM,95% (active)
same,growth inhibition,[9]; [18],44%
same,growth inhibition,[9]; at 50.0 µM,87.5% (active)
same,growth inhibition,[9]; at 100.0 µM,99% (active)
same,growth inhibition,[10]; at 1.2 µM,18%
same,growth inhibition,[10]; at 3.7 µM,-2%
same,growth inhibition,[10]; at 11.0 µM,35%
same,growth inhibition,[10]; at 33.0 µM,97% (active)
same,growth inhibition,[10]; at 100.0 µM,98% (active)
same,growth inhibition,[11]; [17],7%
same,growth inhibition,[11]; [18],11%
same,growth inhibition,[11]; at 50.0 µM,84.6% (active)
same,growth inhibition,[12]; at 1.2 µM,-1%
same,growth inhibition,[12]; at 3.7 µM,0%
same,growth inhibition,[12]; at 11.0 µM,16%
same,growth inhibition,[12]; at 33.0 µM,96% (active)
same,growth inhibition,[12]; at 100.0 µM,97% (active)
same,growth inhibition,[13]; [17],-13%
same,growth inhibition,[13]; [18],28%
same,growth inhibition,[13]; at 50.0 µM,68.5%
same,growth inhibition,[14]; at 1.2 µM,11%
same,growth inhibition,[14]; at 3.7 µM,18%
same,growth inhibition,[14]; [17],6%
same,growth inhibition,[14]; at 11.0 µM,2%
same,growth inhibition,[14]; at 33.0 µM,93% (active)
same,growth inhibition,[14]; [18],70% (active)
same,growth inhibition,[14]; at 50.0 µM,87.3% (active)
same,growth inhibition,[14]; at 100.0 µM,97% (active)
same,growth inhibition,[15]; at 1.2 µM,17%
same,growth inhibition,[15]; at 3.7 µM,13%
same,growth inhibition,[15]; at 11.0 µM,23%
same,growth inhibition,[15]; at 33.0 µM,95% (active)
same,growth inhibition,[15]; at 100.0 µM,97% (active)
same,growth inhibition,[1]; at 1.2 µM,-8%
same,growth inhibition,[1]; at 3.7 µM,-16%
same,growth inhibition,[1]; at 11.0 µM,-7%
same,growth inhibition,[1]; at 33.0 µM,93% (active)
same,growth inhibition,[1]; at 100.0 µM,98% (active)
same,growth inhibition,[2]; at 1.2 µM,4%
same,growth inhibition,[2]; at 3.7 µM,6%
same,growth inhibition,[2]; at 11.0 µM,17%
same,growth inhibition,[2]; at 33.0 µM,93% (active)
same,growth inhibition,[2]; at 100.0 µM,96% (active)
same,growth inhibition,[3]; [17],-18%
same,growth inhibition,[3]; [18],94% (active)
same,growth inhibition,[3]; at 50.0 µM,85.5% (active)
same,growth inhibition,[4]; at 1.2 µM,-4%
same,growth inhibition,[4]; at 3.7 µM,-18%
same,growth inhibition,[4]; at 11.0 µM,14%
same,growth inhibition,[4]; at 33.0 µM,95% (active)
same,growth inhibition,[4]; at 100.0 µM,97% (active)
CCN(CCCl)CCCCNc1c2ccccc2nc2ccc(OC)cc12,growth inhibition,[16]; at 1.2 µM,3%
same,growth inhibition,[16]; at 3.7 µM,8%
same,growth inhibition,[16]; at 11.0 µM,32%
same,growth inhibition,[16]; at 33.0 µM,74% (active)
same,growth inhibition,[16]; at 100.0 µM,95% (active)
same,growth inhibition,[6]; at 1.2 µM,18%
same,growth inhibition,[6]; at 3.7 µM,39%
same,growth inhibition,[6]; at 11.0 µM,63%
same,growth inhibition,[6]; at 33.0 µM,77% (active)
same,growth inhibition,[6]; at 100.0 µM,90% (active)
same,growth inhibition,[7]; at 1.2 µM,9%
same,growth inhibition,[7]; at 3.7 µM,14%
same,growth inhibition,[7]; at 11.0 µM,42%
same,growth inhibition,[7]; at 33.0 µM,86% (active)
same,growth inhibition,[7]; at 100.0 µM,97% (active)
same,growth inhibition,[8]; at 1.2 µM,38%
same,growth inhibition,[8]; at 3.7 µM,64%
same,growth inhibition,[8]; [17],46%
same,growth inhibition,[8]; at 11.0 µM,84% (active)
same,growth inhibition,[8]; at 33.0 µM,91% (active)
same,growth inhibition,[8]; [18],46%
same,growth inhibition,[8]; at 50.0 µM,85.8% (active)
same,growth inhibition,[8]; at 100.0 µM,95% (active)
same,growth inhibition,[9]; at 1.2 µM,9%
same,growth inhibition,[9]; at 3.7 µM,18%
same,growth inhibition,[9]; [17],26%
same,growth inhibition,[9]; at 11.0 µM,48%
same,growth inhibition,[9]; at 33.0 µM,94% (active)
same,growth inhibition,[9]; [18],26%
same,growth inhibition,[9]; at 50.0 µM,74.2% (active)
same,growth inhibition,[9]; at 100.0 µM,97% (active)
same,growth inhibition,[10]; at 1.2 µM,4%
same,growth inhibition,[10]; at 3.7 µM,17%
same,growth inhibition,[10]; at 11.0 µM,80% (active)
same,growth inhibition,[10]; at 33.0 µM,95% (active)
same,growth inhibition,[10]; at 100.0 µM,98% (active)
same,growth inhibition,[11]; [17],60%
same,growth inhibition,[11]; [18],60%
same,growth inhibition,[11]; at 50.0 µM,72.1% (active)
same,growth inhibition,[12]; at 1.2 µM,8%
same,growth inhibition,[12]; at 3.7 µM,33%
same,growth inhibition,[12]; at 11.0 µM,57%
same,growth inhibition,[12]; at 33.0 µM,78% (active)
same,growth inhibition,[12]; at 100.0 µM,95% (active)
same,growth inhibition,[13]; [17],24%
same,growth inhibition,[13]; [18],24%
same,growth inhibition,[13]; at 50.0 µM,77.9% (active)
same,growth inhibition,[14]; at 1.2 µM,-21%
same,growth inhibition,[14]; at 3.7 µM,-14%
same,growth inhibition,[14]; [17],-15%
same,growth inhibition,[14]; at 11.0 µM,38%
same,growth inhibition,[14]; at 33.0 µM,82% (active)
same,growth inhibition,[14]; [18],-15%
same,growth inhibition,[14]; at 50.0 µM,60.9%
same,growth inhibition,[14]; at 100.0 µM,94% (active)
same,growth inhibition,[1]; at 1.2 µM,4%
same,growth inhibition,[1]; at 3.7 µM,16%
same,growth inhibition,[1]; at 11.0 µM,51%
same,growth inhibition,[1]; at 33.0 µM,70% (active)
same,growth inhibition,[1]; at 100.0 µM,96% (active)
same,growth inhibition,[2]; at 1.2 µM,46%
same,growth inhibition,[2]; at 3.7 µM,69%
same,growth inhibition,[2]; at 11.0 µM,82% (active)
same,growth inhibition,[2]; at 33.0 µM,90% (active)
same,growth inhibition,[2]; at 100.0 µM,96% (active)
same,growth inhibition,[3]; [17],18%
same,growth inhibition,[3]; [18],18%
same,growth inhibition,[3]; at 50.0 µM,69.5%
same,growth inhibition,[4]; at 1.2 µM,66%
same,growth inhibition,[4]; at 3.7 µM,80% (active)
same,growth inhibition,[4]; at 11.0 µM,90% (active)
same,growth inhibition,[4]; at 33.0 µM,94% (active)
same,growth inhibition,[4]; at 100.0 µM,95% (active)
